Bioassay records as filed in PubChem BioAssay.
DAX1 inh-1 – NR0B1 (DAX1) inhibition; HEK293 Gal4-DAX1 luciferase reporter, luminescence; inhibition, % at 6.75 µM; 0.99% of 340,000 active; AID 504766;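 active = inhibition above the mean over all tested compounds plus 3 SD, cut at about 4.2% in these data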;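 note: 0% = DAX1-transfected cells with DMSO and 100% = empty-vector control cells with DMSO; inhibition shows as a rise in luminescence from relieved DAX1 repression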
Target sequence (P51843 207-470 limits assumed): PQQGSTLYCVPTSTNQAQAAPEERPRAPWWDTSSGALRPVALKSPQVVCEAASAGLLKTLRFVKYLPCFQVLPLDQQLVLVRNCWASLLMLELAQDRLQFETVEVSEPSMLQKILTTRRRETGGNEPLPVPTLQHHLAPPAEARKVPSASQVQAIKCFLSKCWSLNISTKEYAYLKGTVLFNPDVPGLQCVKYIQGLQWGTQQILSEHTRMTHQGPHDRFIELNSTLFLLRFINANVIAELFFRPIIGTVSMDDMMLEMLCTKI
hcDAF12 agonist – H. contortus DAF-12 activation, primary screen; activation, % at 6.8 µM; HEK293 hcDAF-12 lit1-tk-luc reporter, luminescence; 0% DMSO, 100% Δ7-dafachronic acid; 1.4% of 370,000 active;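 active = activation above the mean of all tested compounds plus 3 SD, cut at about 5.5% in these data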;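 note: 100% = response to 3 µM Δ7-dafachronic acid high control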
ssDAF-12 act – activates DAF-12 receptor from parasite S. stercoralis; HEK293 ssDAF-12/GRIP1 lit1-tk-luc reporter, luminescence; % of 3 µM dafachronic acid response; activation, % at 6.8 µM; 1% of 370,000 active; AID 652126;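 active = activation above the mean over all tested compounds plus 3 SD, cut at about 0.9% in these data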;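 note: 0% = DMSO-only wells and 100% = 3 µM delta7-dafachronic acid wells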
hgDAF12 agonist – activates the H. glycines DAF-12 receptor ligand-binding domain | HEK293 GAL4-hgDAF12 UAS-luciferase reporter, agonist luminescence; normalized to butyrate control | activation, % at 6.8 µM | AID 687014 | 1.8% of 370,000 active;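 active = activation above a cutoff set at the mean of all screened compounds plus 3 SD, cut at about 10% in these data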;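 note: 0% = DMSO wells and 100% = sodium butyrate wells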
DAX1 inh-2 – blocks DAX1 repression of SF-1 activated StAR promoter | HEK293T StAR-luciferase reporter, SF-1/DAX-1 repression relief | inhibition, % at 6.8 µM | 1.1% of 370,000 active | AID 652010;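 active = inhibition above the mean over all tested compounds plus 3 SD, cut at about 3.6% in these data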;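 note: 0% = DAX-1 cells with DMSO and 100% = cells lacking DAX-1 with DMSO; higher inhibition means more luminescence from relief of DAX-1 repression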
* hit, by the source's call; . = no result shown. This is a sample that favours compounds with a hit; in the whole collection about 4.1% have one here.

SMILES | DAX1 inh-1 | hcDAF12 agonist | ssDAF-12 act | hgDAF12 agonist | DAX1 inh-2
Nc1c(Cl)ncnc1N/N=C/c1cccnc1 | 5.0* | 1 | -1 | -1 | 0
Cc1ccccc1NC(=O)CN(C)S(=O)(=O)c1ccc2c(c1)n(C)c(=O)c(=O)n2C | 1 | 0 | -1 | -3 | 0
O=S(=O)(c1ccc(F)cc1)N1CCCc2nc(-c3ccc(Br)cc3)ccc21 | . | 1 | -1 | 3 | -1
COCc1cccc(-c2csc(C(C)(NC(C)=O)c3ccc(OC)cc3)n2)c1 (configuration not stated) | . | -2 | -1 | 2 | 0
CCOc1ccc(CC(=O)C2C(=O)CC(C)(C)CC2=O)cc1OCC | 4.4* | 0 | 0 | -1 | 1
CCOC(=O)[C@]12CCCC=C1N(Cc1ccc(OC)cc1)C(=O)[C@@H]2CC(=O)N1CCN(C(=O)C2CC2)CC1 | . | -1 | 1.8* | -1 | -2
CCOC(=O)c1sc(-c2ccc(OC)cc2)cc1N | 3 | 4 | 0 | 12* | 2
CCCCCc1nnc(NC(=O)C2COc3ccccc3O2)s1 (configuration not stated) | 0 | 5.6* | -1 | 4 | 2
CCCCCCCCN1C(=O)[C@@H](CC(=O)NCCC(C)C)C[C@@]2(C(=O)OC)C1=C[C@H](C(C)C)O[C@@H]2C1CC1 | . | 2 | -1 | -2 | -1
CC(C(=O)Nc1sc2c(c1C#N)CCCCC2)N1C(=O)c2ccccc2C1=O (configuration not stated) | 2 | 4 | 1.1* | 3 | 0
O=C(Nc1nc2c(s1)CCCC2)c1cccnc1 | 4 | . | . | . | .
O=C(NCCCc1ccccc1)O[C@@H]1CC[C@@]23CCCN2C(=O)CCC[C@H]3C1 | . | -2 | -2 | -3 | .
CCCCCNC(=O)C(c1ccc(-c2ccccc2)cc1)n1c(=O)c(-c2cc3ccccc3[nH]2)nc2ccccc21 (configuration not stated) | . | 6.0* | 1.2* | 6 | 2
Clc1ccccc1-c1nnc2sc(-c3ccc4c(c3)OCO4)nn12 | 0 | -1 | -1 | 2 | -2
O=C1CC(N2CCN(c3ccccn3)CC2)C(=O)N1c1ccc(F)cc1 (configuration not stated) | . | 0 | 1.7* | 1 | 0
O=[N+]([O-])c1ccc2nc(COCc3nc4ccccc4[nH]3)[nH]c2c1 | . | -4 | -1 | -5 | .
CSc1nc2ccc(S(=O)(=O)N3CCOCC3)cc2s1 | 1 | 5.8* | -1 | 0 | 0
O=S1(=O)CC2c3ccccc3CN2CN1C1CCCC1 (configuration not stated) | . | 2 | 0 | 0 | 0
CC(=O)c1csc(Nc2ccccc2Cl)n1 | 8.7* | 1 | -1 | 7 | 0
CN(C)c1ccc(/C=N/NC(=O)c2ccccn2)cc1 | 1 | 5 | 1.3* | 12* | 3
CCOc1cccc(/C=C/c2ccc3cccc(O)c3n2)c1O | 2 | 5.8* | 0 | 10* | 0
COc1ccc2cc3cc(C(=O)NCCCN4CCc5ccccc5C4)sc3nc2c1 | 1 | 1 | 0 | 5 | 1
CCOc1cnc(-c2ccccc2F)o1 | 2 | 1 | -1 | -2 | 0
C/C(=N/NC(=O)c1ccc(Br)o1)c1cccs1 | 1 | 1 | 0 | 7 | 3.7*
Fc1cccc(-c2cc3nc4c(c(NCc5ccco5)n3n2)CCCC4)c1 | 3 | 3 | 0 | 11* | 4.2*
SMILES | DAX1 inh-1 | hcDAF12 agonist | ssDAF-12 act | hgDAF12 agonist | DAX1 inh-2
COc1cccc2c1OCC(C(=O)Nc1nccs1)=C2 | 3 | 4 | 0 | 13* | 2
Cc1ccc(O)c(/C=N/NC(=O)c2[nH]ncc2Br)c1 | 2 | 6.2* | -1 | 2 | 0
COc1ccccc1Cc1c(-c2ccccc2)nc2ccc(Cl)cn12 | . | 3 | 1.5* | 6 | 3
CC(C)NC(=O)c1cc2ccccc2o1 | 5.1* | -2 | -1 | 2 | 0
O=C(On1c(-c2ccccc2)nc2ccccc2c1=O)c1ccco1 | 1 | 1 | 0 | 4 | 0
Cc1cc(C)cc(NC(=O)OC2CC3CC2[C@H]2CCCCN2[C@H]3C)c1 (some centres not stated) | . | -2 | 0 | 0 | 0
O=C(Nc1ccc(Cl)cc1)c1csc(-c2ccccc2)n1 | 1 | 1 | -2 | 1 | 0
CC(C)(C)c1ccc(S(=O)(=O)NNC(=O)c2cc3ccccc3[nH]2)cc1 | -1 | 6.5* | 0 | 8 | 1
CN1CCN(C(=O)c2ccc(-c3cccs3)s2)CC1 | . | 1 | -1 | 9 | 2
CCOC(=O)CN1C(=O)S/C(=C/c2ccc(O)c([N+](=O)[O-])c2)C1=O | 5.9* | 1 | -2 | -1 | -1
Cc1ccccc1NC(=O)Nc1nc2ccc(S(C)(=O)=O)cc2s1 | 9.0* | 2 | -1 | 8 | 0
O=C(Nc1ncc(Cc2ccccc2)s1)C1COc2ccccc2O1 (configuration not stated) | 3 | 2 | 0 | 11* | 4.2*
Cc1cccc2sc(NC(=O)CCn3cccc3)nc12 | -1 | 0 | -1 | 12* | 0
Cc1ccc(S(=O)(=O)N2CCCCC2)cc1NC(=O)COC(=O)Cc1c(F)cccc1Cl | -2 | 6.1* | -2 | -1 | 0
Cc1cccc(-c2nsc(SCC(=O)NCc3ccco3)n2)c1 | 2 | 1 | -1 | 0 | -1
CCNc1nc(NCC)n2c(SCC(=O)Nc3ccccc3OC(F)F)nnc2n1 | 1 | -2 | -1 | -2 | 0
O=C(CCc1nnc(-c2ccc3c(c2)OCO3)o1)N1CCC(c2ccc(F)cc2)C1 (configuration not stated) | 5.0* | 1 | 1 | 8 | 1
Cc1ccccc1-c1cccc2c3c([nH]c12)[C@@H]1C[C@H]2[C@@H](C(=O)N1CC3)[C@H](C)ON2C | . | 0 | 0 | 2 | 0
Cc1ccc(NCc2ccccc2O)cc1 | 1 | 0 | 0 | 4 | 0
COc1cc(F)ccc1Oc1cccc2c1S(=O)(=O)N(C1CC1)C[C@@H](COCc1ccccc1)O2 | . | -2 | -1 | -1 | -1
CC(C(=O)Nc1cccnc1)C1Sc2ccccc2NC1=O (configuration not stated) | 1 | 6.0* | -1 | 3 | 0
COc1ccc(OC(=O)Nc2ccccc2)cc1 | 1 | 3 | 0 | 6 | 3.9*
COc1ccc(N2CCN(CCNS(=O)(=O)c3cccs3)CC2)cc1 | . | -1 | -2 | -2 | -1
COCCCN1C(=O)[C@H](CC(=O)NCc2ccccc2)[C@]2(C(=O)OC)CCCCC=C12 | . | 3 | 0 | -1 | 2
CCc1ccc2nc3n[nH]c(N)c3cc2c1 | 1 | 4 | -1 | 11* | 3
C=Cn1cc[n+](CC(=O)c2cccs2)c1 | -1 | 5.6* | 0 | 1 | 0
